# PubChem BioAssay AID602144 (Vanderbilt Specialized Chemistry Center, 2011)
# The source made the active and inactive calls. No stated cut-off is given here; in the data, active means remaining activity below about 50%; inactive means the rest.
# Target: Phospholipase D1 (Homo sapiens) (UniProt Q13393)
# Assay: cellular phospholipase D1 activity inhibition – Calu-1 cells, single concentration (AID 602144);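 further: tested at 200 nM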
# Details: cellular PLD1 activity, stronger effect = lower value
# Sequence of Phospholipase D1 (Homo sapiens) (Q13393 whole entry, looked up): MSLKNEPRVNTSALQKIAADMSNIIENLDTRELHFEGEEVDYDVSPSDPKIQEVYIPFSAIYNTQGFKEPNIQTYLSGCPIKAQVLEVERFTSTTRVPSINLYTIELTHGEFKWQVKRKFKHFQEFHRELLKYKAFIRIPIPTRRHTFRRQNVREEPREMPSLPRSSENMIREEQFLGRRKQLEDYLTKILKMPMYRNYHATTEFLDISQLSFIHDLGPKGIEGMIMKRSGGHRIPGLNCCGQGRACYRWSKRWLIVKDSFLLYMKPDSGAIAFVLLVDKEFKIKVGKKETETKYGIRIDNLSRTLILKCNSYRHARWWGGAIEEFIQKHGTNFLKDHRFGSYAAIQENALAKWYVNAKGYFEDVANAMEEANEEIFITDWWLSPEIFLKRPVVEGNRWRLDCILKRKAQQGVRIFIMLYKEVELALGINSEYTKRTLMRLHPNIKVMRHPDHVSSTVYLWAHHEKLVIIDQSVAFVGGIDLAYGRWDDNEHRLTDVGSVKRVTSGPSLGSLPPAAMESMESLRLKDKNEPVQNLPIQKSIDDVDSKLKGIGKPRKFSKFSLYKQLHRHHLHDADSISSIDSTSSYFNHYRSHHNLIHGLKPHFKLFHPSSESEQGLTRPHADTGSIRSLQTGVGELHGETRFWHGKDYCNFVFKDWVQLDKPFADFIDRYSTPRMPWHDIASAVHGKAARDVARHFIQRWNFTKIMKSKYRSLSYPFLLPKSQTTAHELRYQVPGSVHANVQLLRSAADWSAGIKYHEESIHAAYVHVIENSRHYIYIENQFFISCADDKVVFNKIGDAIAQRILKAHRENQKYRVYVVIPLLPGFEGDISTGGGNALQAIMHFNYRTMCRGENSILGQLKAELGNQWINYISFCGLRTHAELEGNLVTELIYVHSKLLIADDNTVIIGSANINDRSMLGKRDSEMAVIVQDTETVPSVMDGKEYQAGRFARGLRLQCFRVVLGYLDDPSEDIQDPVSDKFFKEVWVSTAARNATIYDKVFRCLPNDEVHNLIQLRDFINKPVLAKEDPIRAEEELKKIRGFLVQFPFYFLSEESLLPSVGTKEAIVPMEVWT
# Sequence of Phospholipase D1 (Homo sapiens) (Q13393 whole entry, looked up): as above
row,SMILES,remaining activity
1,CC1(C)C(C(=O)NCCN2CCC3(CC2)C(=O)NCN3c2ccccc2)C1(C)C,104% (inactive)
2,O=C(c1cnc2ccccc2c1)N1CC(N2CCC(n3c(=O)[nH]c4ccccc43)CC2)C1,119% (inactive)
3,O=C(Cc1ccccc1Br)NCCN1CCC2(CC1)C(=O)NCN2c1cccc(F)c1,100% (inactive)
4,O=C(CCN1CCC2(CC1)C(=O)NCN2c1ccccc1)Nc1ccc(Cl)cc1,122% (inactive)
5,O=C(NCCN1CCC2(CC1)C(=O)NCN2c1ccccc1)c1ccc2cc(F)ccc2c1,73.9% (inactive)
6,O=C(CN1CCC2(CC1)C(=O)NCN2c1ccccc1)c1ccccc1,102% (inactive)
7,O=C(NCCN1CCC2(CC1)C(=O)NCN2c1ccc(Br)cc1)c1cnc2ccccc2c1,94.1% (inactive)
8,O=C(NCCN1CCC2(CC1)C(=O)NCN2c1cccc(F)c1)c1ccc(Cl)cc1Cl,110% (inactive)
9,O=C(C1CC1c1ccccc1)N1CC(N2CCC3(CC2)C(=O)NCN3c2ccccc2)C1 (stereo not given),94.4% (inactive)
10,O=C(NCCCCCCN1CCC2(CC1)C(=O)NCN2c1ccccc1)c1ccc2ccccc2c1,131% (inactive)
11,COc1cc(OC)cc(C(=O)NCCN2CCC3(CC2)C(=O)NCN3c2cccc(F)c2)c1,97% (inactive)
12,C[C@H](CN1CCC2(CC1)C(=O)NCN2c1ccccc1)NC(=O)c1ccc(F)cc1,34.8% (active)
13,O=C(NCCN1CCC2(CC1)C(=O)NCN2c1ccccc1)C1C[C@H]1c1ccccc1 (stereo not given in full),138% (inactive)
14,O=C(c1c(F)cccc1F)N(CCN1CCC2(CC1)C(=O)NCN2c1cccc(F)c1)C(=O)c1c(F)cccc1F,97.9% (inactive)
15,CCCCCC(=O)N(CCN1CCC2(CC1)C(=O)NCN2c1cccc(F)c1)C(=O)CCCCC,90.1% (inactive)
16,O=C(NCCN1CCC2(CC1)C(=O)NCN2c1ccccc1)c1ccc2c(c1)C(=O)OC2=O,103% (inactive)
17,O=C(CCCl)NCCN1CCC2(CC1)C(=O)NCN2c1cccc(F)c1,75.7% (inactive)
18,O=C(NCCN1CCC2(CC1)C(=O)NCN2c1ccccc1)c1cnc2ccccc2n1,96.5% (inactive)

row,SMILES,remaining activity
1,O=C(NCCN1CCC2(CC1)C(=O)NCN2c1ccccc1)C1(c2ccccc2)CCC1,94.9% (inactive)
2,CCCCOc1ccc(C(=O)NCCN2CCC3(CC2)C(=O)NCN3c2cccc(F)c2)cc1,110% (inactive)
3,O=C(NCCN1CCC2(CC1)C(=O)NCN2c1cccc(F)c1)c1ccc(-c2ccccc2)cc1,93% (inactive)
4,O=C(NCCN1CCC2(CC1)C(=O)NCN2c1ccccc1)c1ccc2c(c1)OCO2,92.4% (inactive)
5,O=C(NCCN1CCC2(CC1)C(=O)NCN2c1ccccc1)C(c1ccccc1)c1ccccc1,99.2% (inactive)
6,O=C(NCCN1CCC2(CC1)C(=O)NCN2c1ccccc1)c1cccc(F)n1,138% (inactive)
7,O=C(NCCN1CCC2(CC1)C(=O)NCN2c1ccc(F)cc1)c1ccc(F)cc1,78.2% (inactive)
8,CC(C)[C@@H](CN1CCC2(CC1)C(=O)NCN2c1ccccc1)NC(=O)c1cc2cc(F)ccc2[nH]1,6.9% (active)
9,O=C(NCCN1CCC2(CC1)C(=O)NCN2c1ccccc1)c1cc2ccccc2s1,50.8% (inactive)
10,O=C(NCCN1CCC2(CC1)C(=O)NCN2c1ccccc1)c1ccc(-c2ccccc2)o1,132% (inactive)
11,O=C(NCCN1CCC2(CC1)C(=O)NCN2c1ccc(F)cc1)c1cnc2ccccc2c1,60.5% (inactive)
12,O=C1c2ccccc2C(=O)N1CCN1CCC2(CC1)C(=O)NCN2c1ccccc1,102% (inactive)
13,C[C@@H](CN1CCC2(CC1)C(=O)NCN2c1ccccc1)NC(=O)c1ccc2ccccc2c1,4.56% (active)
14,Nc1ccc(C(=O)NCCN2CCC3(CC2)C(=O)NCN3c2ccccc2)cc1OC(F)(F)F,91.5% (inactive)
15,O=C(NCCN1CCC2(CC1)C(=O)NCN2c1cccc(Cl)c1)c1ccc(F)cc1,79.6% (inactive)
16,Cc1cccc(C(=O)NCCN2CCC3(CC2)C(=O)NCN3c2ccccc2)n1,123% (inactive)
17,O=C(c1cnc2ccccc2c1)N1CCCC1CN1CCC(n2c(=O)[nH]c3ccccc32)CC1 (stereo not given),122% (inactive)
